Many of the other results were omitted from the sample, so hits are more common in it than they were.
mHTT CaM bind: mutant huntingtin-calmodulin interaction inhibitors – biochemical, AlphaScreen, primary screen; P42858; AlphaScreen His-mHTT/GST-CaM binding, luminescence; inhibition, % at 15 µM; 190,000 tested, 3.6% active;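 note: 0% = both proteins with DMSO and 100% = one protein alone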
Pf apPOL block: Pf-apPOL inhibitors, biochemical, fluorescence. Plasmodium falciparum apicoplast DNA polymerase (apPOL). Recombinant Pf-apPOL, molecular beacon fluorescence, 1.5 h. inhibition, % at 10 µM. 210,000 tested, 0.25% active
Active calls of the source: *. Cut-off read from the data, not from the text of the source: active = inhibition above about 50%; inactive = the rest.

How did Cc1noc(C)c1S(=O)(=O)N1CCC(CC(=O)NCCN2CCN(C)CC2)CC1 do in these assays?
mHTT CaM bind: 1.2; Pf apPOL block: 1.4

What do the screens show for `Cc1ccc(S(=O)(=O)N2CCC(=O)N(C(COC(=O)Nc3ccccc3)Cc3ccccc3)CC2)cc1` (centres undefined)?
mHTT CaM bind: 1.8; Pf apPOL block: -9.5

Results for COc1cc(CCCO)cc(-c2cc(CCCO)cc(OC)c2O)c1O ?
mHTT CaM bind: 3.0; Pf apPOL block: -1.6

How did O=C(O)C1CSC(c2cc(Cl)cc(Cl)c2O)N1 (centres undefined) do in these assays?
mHTT CaM bind: 91.0*; Pf apPOL block: 0.4

Results for CC1=NN(c2nc(-c3ccccc3)cs2)C(=O)/C1=C/c1ccc(C)s1 ?
mHTT CaM bind: 3.0; Pf apPOL block: -8.9

How did COc1ccc(C=C2N=C3SC(C)C(=O)N3C2=O)cc1 (centres undefined) do in these assays?
Pf apPOL block: -3.6

How did Nc1ccc2nc(C(F)(F)F)[nH]c2c1 do in these assays?
mHTT CaM bind: -0.9

How did CC(C)(C)N=C1Nc2ccccc2NC12CCCN(C(=O)Cc1ccccc1)C2 (centres undefined) do in these assays?
mHTT CaM bind: 76.8*; Pf apPOL block: 0.7

How did CN(C)CCCNc1ccc([N+](=O)[O-])cc1[N+](=O)[O-] do in these assays?
mHTT CaM bind: -1.5

Results for CCOCCCNC(=O)CN1C(=O)/C(=C/c2ccccc2C)Sc2ccccc21 ?
mHTT CaM bind: 15.0; Pf apPOL block: 73.6*

Results for C=CCOc1ccccc1/C=C1/C(=O)N(c2cccc(Br)c2)N=C1C ?
mHTT CaM bind: 18.0; Pf apPOL block: -2.1

Results for Cc1ccc(C(C(=O)Nc2ccc(C(C)C)cc2)N(Cc2ccco2)C(=O)c2cnccn2)cc1 (centres undefined) ?
mHTT CaM bind: 69.0*; Pf apPOL block: -8.6

How did COc1ccc(CN(CC(O)COCc2ccccc2)S(=O)(=O)c2ccccc2Br)cc1 (centres undefined) do in these assays?
mHTT CaM bind: 86.5*; Pf apPOL block: -5.8

Results for CC(C)NC(=O)c1ccc(OCC2CCCN(C(=O)c3cc(F)ccc3F)C2)cc1 (centres undefined) ?
mHTT CaM bind: 9.2; Pf apPOL block: -5.1

What do the screens show for `Cc1ccc(C2CC(c3ccccc3)=NN2C(=O)CCC(=O)O)cc1` (centres undefined)?
mHTT CaM bind: 6.0; Pf apPOL block: 5.3

How did NS(=O)(=O)c1ccc(NC(=O)CN2CC(=O)Oc3ccccc32)cc1 do in these assays?
mHTT CaM bind: 97.9*; Pf apPOL block: -166.2

Results for NC(=O)c1c(NC(=O)c2cccc(NC(=O)C(F)(F)F)c2)sc2c1CCCC2 ?
mHTT CaM bind: 34.0; Pf apPOL block: -2.1

What do the screens show for `O=C(O)c1ccccc1C(=O)c1ccc(N2CCCCC2)c([N+](=O)[O-])c1`?
mHTT CaM bind: 3.3; Pf apPOL block: -10.4

What do the screens show for `CCn1c(SC)nnc1-c1nn(C)c2c1CN(C(=O)C1CCCCC1)CC2`?
mHTT CaM bind: -3.9; Pf apPOL block: -3.4

How did O=C(Nc1c2c(nn1-c1ccc([N+](=O)[O-])cc1)CSC2)c1cccs1 do in these assays?
mHTT CaM bind: 55.0*; Pf apPOL block: -3.6

Results for O=C(c1cccs1)N1CCCC(c2ccnc(Nc3cccc(F)c3)n2)C1 (centres undefined) ?
mHTT CaM bind: 93.1*; Pf apPOL block: -1.2

How did Cc1noc(C)c1S(=O)(=O)N1CCC(C(C)C(=O)NCc2ccc(F)cc2)CC1 (centres undefined) do in these assays?
mHTT CaM bind: -5.6; Pf apPOL block: 2.9

What do the screens show for `Cc1c(C)n(CC(O)CNc2ccc(Cl)cc2)c2ccccc12` (centres undefined)?
mHTT CaM bind: 100.0*; Pf apPOL block: 2.2

How did CCc1ccc(C2C(C#N)=C(N)N(c3ccc([N+](=O)[O-])cc3)C3=C2C(=O)CC(C)(C)C3)s1 (centres undefined) do in these assays?
mHTT CaM bind: 49.0; Pf apPOL block: 0.9

How did Cc1cc(/C=C2\NC(=O)N(Cc3ccc(Cl)cc3)C2=O)c(C)n1-c1ccc(C#N)cc1 do in these assays?
mHTT CaM bind: 51.0*; Pf apPOL block: -3.8

What do the screens show for `CC1CC(=O)Nc2cc(S(=O)(=O)N3CCC(N4CCCCC4)CC3)ccc2S1` (centres undefined)?
mHTT CaM bind: -17.1; Pf apPOL block: -2.0

What do the screens show for `CC(C)c1oc2cc(O)ccc2c(=O)c1-c1nc2ccccc2n1C`?
mHTT CaM bind: -3.7; Pf apPOL block: -2.4

Results for O=C1N/C(=C/c2ccc(N3CCCC3)cc2)C(=O)N1Cc1ccc([N+](=O)[O-])cc1 ?
mHTT CaM bind: 16.0; Pf apPOL block: 3.3

What do the screens show for `Fc1ccc(CN2CCc3nc(N4CCN(c5ccc(F)cc5)CC4)ncc3C2)cc1`?
mHTT CaM bind: -0.4; Pf apPOL block: -5.8

Results for O=C(Nc1ccccc1C(=O)Nc1ccccc1C(=O)O)c1ccccc1 ?
mHTT CaM bind: 80.5*; Pf apPOL block: -21.3

What do the screens show for `O=C(Nc1cccc(Br)c1)c1ccc2nc(N3C(=O)CCC3=O)sc2c1`?
mHTT CaM bind: 55.2*; Pf apPOL block: -1.7

What do the screens show for `CC(=O)NC1C(Oc2ccc(Cl)cc2)OC2COC(C)(C)OC2C1O` (centres undefined)?
mHTT CaM bind: -2.3; Pf apPOL block: -7.6

What do the screens show for `O=C(Cc1csc(NC(=O)c2ccsc2)n1)NCc1nc2ccccc2[nH]1`?
mHTT CaM bind: 1.0; Pf apPOL block: -3.6

What do the screens show for `COc1cc(/C=C/c2nc(-c3ccccc3O)n(-c3ccccc3)n2)ccc1O`?
mHTT CaM bind: 88.0*; Pf apPOL block: -7.6

What do the screens show for `CN(C)c1cccc(C(=O)N2CCC(CCOCc3ccccc3F)CC2)c1`?
mHTT CaM bind: 56.6*; Pf apPOL block: -2.7

Results for CC(C)CC(=O)N1CCc2c(c(C(=O)NCc3ccc(Cl)cc3)nn2C)C1 ?
mHTT CaM bind: 65.6*; Pf apPOL block: 3.0

What do the screens show for `CCOC(=O)c1sc(N2N=C(C)/C(=C\c3ccc(C)s3)C2=O)nc1C`?
mHTT CaM bind: 5.2

Results for CC1CCN(C(=O)c2cc3c(s2)CCC(C(=O)Nc2ccccc2)C3)CC1 (centres undefined) ?
mHTT CaM bind: 0.9; Pf apPOL block: -1.0

What do the screens show for `CC(NC(=O)c1cccc2[nH]ccc12)C(=O)N1CCCc2ccccc21` (centres undefined)?
mHTT CaM bind: -3.5; Pf apPOL block: 3.4

Results for COc1ccc(-c2nc(NCc3ccc(F)cc3)c3ccccc3n2)cc1OC ?
mHTT CaM bind: 87.0*; Pf apPOL block: -3.7

How did Cc1ccc(Nc2cc(-n3cccn3)ncn2)cc1 do in these assays?
mHTT CaM bind: -0.5; Pf apPOL block: -3.9

What do the screens show for `O=[N+]([O-])c1ccc(S(=O)Nc2ccc(O)cc2)cc1` (centres undefined)?
mHTT CaM bind: 0.6

What do the screens show for `COc1ccc(C2CC(=O)Oc3cc(OC)ccc32)cc1` (centres undefined)?
mHTT CaM bind: -0.5; Pf apPOL block: -2.3

Results for COc1ccc2cc3cc(C(=O)NCc4ccc(F)cc4Cl)oc3nc2c1 ?
mHTT CaM bind: -6.0; Pf apPOL block: 0.6

How did CCOc1ccc2c(=O)c(-c3ccccc3OC)coc2c1 do in these assays?
mHTT CaM bind: 2.1; Pf apPOL block: -6.2

What do the screens show for `COc1ccc(OC)c(CNc2ccc([N+](=O)[O-])cc2C)c1`?
mHTT CaM bind: 50.7*; Pf apPOL block: 5.4

Results for COc1ccc(Cc2[nH]n3c(=O)c4c(nc3c2-c2ccccc2)CCCC4)cc1 ?
mHTT CaM bind: -1.1; Pf apPOL block: -2.2

From PubChem
